# Bioassay records: PubChem BioAssay, National Center for Advancing Translational Sciences (NCATS)
# A selection: hits, their analogues and other compounds. The true share with any hit is near 0.92%.
# BLM helicase inh: blocks DNA unwinding by human BLM helicase. P54132. recombinant BLM DNA unwinding, fluorescence dequenching. Potency, µM (highest dose often 56.1 µM), for the others: top-dose activity change, negative = inhibition, hits mostly inhibitors. 0.2% of 350,000 active. AID 2528;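 further: plate controls were vehicle for no effect and no enzyme for full effect; nearly all actives have a fitted effect of over 35% in size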
# RECQ1 inh-1: inhibitors of human RECQ1 DNA helicase. RECQ1 DNA unwinding, red fluorescence kinetic read. Potency, µM (doses to about 57.3 µM), for inactives: at the top dose activity, negative = inhibition, hits mostly inhibitors. AID 2549. 0.54% of 240,000 active. P46063;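 further: plate controls were vehicle for no effect and no enzyme for full effect; nearly all actives have a fitted effect of over 30% in size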
#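 50 nM RECQ1T1 preincubated 15 min with compound in Tris pH 8.0 buffer with MgCl2, DTT, Tween-20 and 2.5 ug/ml poly(dI-dC); started with 200 nM TAMRA/BHQ-2 forked duplex and 2 mM ATP. Unwinding read as fluorescence (525/598 nm), two reads 2 h apart.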
# TDP1 inh: TDP1 (human) enzyme inhibition; recombinant TDP1, AlphaScreen DNA substrate cleavage; 0.28% of 350,000 active; Q9NUW8; Potency, µM (titrated, usually from 130 µM), for the others: at the top dose activity change, negative = inhibition, hits mostly inhibitors; further: nearly all actives have a fitted effect of over 40% in size
#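 Compounds were preincubated with Tdp1 (1 nM final) for 15 min at room temperature before substrate (15 nM final) started a 5 min reaction; beads (10 ug/ml final) were then added for 10 min before AlphaScreen detection.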
# FEN1 inh: inhibitors of human flap endonuclease 1. Recombinant FEN1 flap cleavage, fluorescence, 15 min. 0.35% of 390,000 active. Potency, µM (top dose mostly 114 µM), for the others: at the top dose activity change, negative = inhibition, usual class: inhibitors; further: nearly all actives have a fitted effect of over 65% in size
#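 In this screen, 50 nM flap DNA substrate was added to 10 nM FEN1 pretreated with compound for 15 min at room temperature; cleavage was followed with reads at 0 and 15 min, and Hill fitting gave concentration–response parameters.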
# APE1 inh: blocks human APE1 abasic DNA cleavage. P27695. recombinant APE1, TAMRA/BHQ-2 abasic DNA cleavage fluorescence. Potency, µM (titrated, usually from 65.8 µM), for the others: top-dose activity change, negative = inhibition, actives largely listed as inhibitors. 0.35% of 350,000 active;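 further: plate controls were vehicle for no effect and reference inhibitor for full effect; nearly all actives have a fitted effect of over 55% in size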
#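 APE1 at 0.75 nM final was preincubated with compound 15 min at room temperature, then 50 nM double-stranded THF abasic-site substrate (5'-TAMRA/3'-BHQ-2) was added. Fluorescence (ex 525/em 598 nm) was read kinetically; third-minus-first read gave activity.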
# RECQ1 conf: confirmation of human RECQ1 helicase inhibitors; Potency, µM (titrated, usually from 229 µM), for the others: top-dose activity change, negative = inhibition, usual class: inhibitors; 28% of 610 active; shares compounds with RECQ1 inh-1; RECQ1 helicase DNA unwinding, fluorescence; further: nearly all actives have a fitted effect of over 45% in size
# ADP FP counter: displaces ADP in a fluorescence polarization counter-screen for RECQ1 hits. shares compounds with RECQ1 inh-1. ADP fluorescence polarization displacement counterscreen. Potency, µM (series often up to 228 µM), for inactives: at the highest dose activity change, negative = inhibition, hits mostly inhibitors. 27% of 530 active; further: nearly all actives have a fitted effect of over 45% in size
# RECQ1 inh-2: RECQ1 helicase inhibition confirmed, round 2. 15% of 1,100 active. recombinant RECQ1 DNA unwinding, red fluorescence. AID 504841. shares compounds with RECQ1 inh-1. Potency, µM (top dose mostly 119 µM), without a hit: at the top dose activity, negative = inhibition, usual class: inhibitors; further: nearly all actives have a fitted effect of over 50% in size
# Numbers without * were called inactive; i = inactive; u = inconclusive; x = not tested or not shown; + = active, no number; [ ] = dose if it differs, or a comment. The call rests on the fitted dose curve; in most records, active means well fitted curve in the direction sought with a large enough effect; inconclusive means small, poorly fitted or top-dose-only effect, or another doubt; inactive means no such curve, though single readings can be large; an effect the other way counts as inactive or inconclusive. Unless noted, on the % scale 0 is the no-effect control and ±100 the full control effect; potency means the concentration at half of the fitted maximal effect.
SMILES,BLM helicase inh,RECQ1 inh-1,TDP1 inh,FEN1 inh,APE1 inh,RECQ1 inh-2,others
CC1CCCCC1NC(=S)NC(=O)c1ccccc1Br (configuration not stated),-9%,40µM*,1%,-16%,8%,-13%,
COCCn1c(C)cc(C(=O)COC(=O)c2ccc(NC(=O)CC#N)cc2)c1C,-16%,32µM*,0%,-6%,8%,-11%,
COc1ccc(C)cc1S(=O)(=O)Nc1ccncc1,-6%,20µM*,-2%,2%,24%,-7%,
CCOc1cccc(NC(=O)c2ccc(S(=O)(=O)N3CCCC3)cc2)c1,-3%,13µM*,x,-22%,-5%,-19%,
COc1ccccc1-c1csc(N2CCC(C(N)=O)CC2)n1,x,x,x,x,8%,x,
CCCCn1c(=O)n(-c2ccc(Br)cc2F)c(=O)c2c3c(sc21)CN(C(C)=O)CC3,-3%,x,-1%,u,x,x,
CN1/C(=C\C(=O)COC(=O)Cn2nnc(-c3ccccc3)n2)C(C)(C)c2ccccc21,-15%,u,-1%,u,-10%,45µM*,
COc1ccc2[nH]c3c(C)c4ccncc4c(C)c3c2c1,42%,22µM*,6%,2.8µM*,7.9µM*,7.9µM*,
CC(=O)Oc1ccc(C(=O)Nc2cccc(C(=O)c3cccc(NC(=O)c4ccc(OC(C)=O)cc4)c3)c2)cc1,-28%,14µM*,x,u,15%,u,
CCN(CCCCN1C(=O)c2ccccc2C1=O)c1ccc2c(c1)C(=O)N(C)C2=O,-24%,28µM*,x,-23%,u,u,
CCn1nnnc1Sc1nc(C)nc2scc(-c3ccccc3)c12,x,x,x,-2%,x,x,
Cc1cc2c(NC(=O)Nc3ccccc3)cccc2nn1,6%,u,-7%,-6%,u,0%,
O=C(CSC1=NC(=O)C(Cc2ccccc2)C(=O)N1)NC1CCCCC1 (configuration not stated),-1%,2%,3%,7%,1%,x,
O=C(CSc1ncc(S(=O)(=O)c2ccc(Cl)cc2)c(=O)[nH]1)Nc1cccc(C(F)(F)F)c1,-5%,x,0%,0%,x,x,
COc1ccc2c(c1)C(=O)[C@@H](OC(=O)N[C@H]1CCCc3ccccc31)[C@H](c1ccc(OC)c(Br)c1)O2,-3%,5%,2%,x,-2%,x,
Nc1nc(Nc2ccccc2)nc(NCc2ccco2)c1[N+](=O)[O-],u,u,11%,-23%,0%,79µM*,
COc1ccc(C2Nc3cccc4cccc(c34)N2)cc1Br,-9%,x,x,-13%,-4%,x,
COc1ccc(CCNc2nc3cc(OC)c(OC)cc3c3nc(-c4ccccc4)nn23)cc1OC,-4%,x,0%,-19%,x,x,
Cc1cc(=O)c2c(O)c3c(O)cc(=O)c4c3c3c(cc(O)c1c23)C(C)(C)C=4O,7.1µM*,1.8µM*,8%,x,6%,i,RECQ1 conf=+;ADP FP counter=0.32µM*
COc1ccc(C(=O)Nc2cccnc2)cc1,0%,-6%,-2%,-9%,-7%,x,RECQ1 conf=6%;ADP FP counter=u
Cc1nc2nc(NC(=O)c3ccc(C(C)(C)C)cc3)[nH]n2c(=O)c1C,2%,x,7%,7%,x,x,
COc1ccc(C(=O)NCCCN2CCOCC2)cc1S(=O)(=O)N1CCCc2ccccc21,-6%,40µM*,2%,4%,18%,0%,
